Experimental data published in PubChem BioAssay (NCI).
This is part of a sample that, as a whole, favours compounds with a hit. Of some 83,000 tested, about 20% had one in any assay.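 48-hour exposure, single concentration, 96-well plates; percent growth endpoint where 0 means no net growth. Active: below 10.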 Activity calls are given as the source filed them.

Tests used:
Assay in all cases: NCI-60 one-dose screen, 48 h (100 = growth as untreated, 0 = no growth, -100 = all killed)
Conditions in all cases: 10 µM
NCI-H23 lung = system: NCI-H23 lung
NCI-H226 lung = system: NCI-H226 lung
HOP-62 NSCLC = system: HOP-62 NSCLC
NCI-H460 lung = system: NCI-H460 lung
HOP-92 NSCLC = system: HOP-92 NSCLC
NCI-H522 lung = system: NCI-H522 lung
A549/ATCC NSCLC = system: A549/ATCC NSCLC
786-0 renal = system: 786-0 renal
COLO 205 colon = system: COLO 205 colon
K-562 leukemia = system: K-562 leukemia
MALME-3M melanoma = system: MALME-3M melanoma
MDA-MB-231 breast = system: MDA-MB-231 breast
RXF 393 renal = system: RXF 393 renal
SF-268 CNS = system: SF-268 CNS
SF-295 CNS = system: SF-295 CNS
SF-539 CNS = system: SF-539 CNS
UACC-257 melanoma = system: UACC-257 melanoma
M14 melanoma = system: M14 melanoma
DU-145 prostate = system: DU-145 prostate

Measured: growth

CCOC(=O)/C(=C(\C)N)C1CC(=O)NC1=O (stereo not drawn)
inactive: NCI-H23 lung 96.3% | NCI-H226 lung 97.3% | HOP-62 NSCLC 107% | NCI-H460 lung 101% | HOP-92 NSCLC 112% | NCI-H522 lung 102% | A549/ATCC NSCLC 101% | 786-0 renal 101% | COLO 205 colon 109% | K-562 leukemia 83.6% | MALME-3M melanoma 111% | MDA-MB-231 breast 112% | RXF 393 renal 102% | SF-268 CNS 108% | SF-295 CNS 101% | SF-539 CNS 105% | UACC-257 melanoma 101% | M14 melanoma 97.2%

CCOc1ccccc1/C=N/N1CCCCCC1
inactive: NCI-H23 lung 89.3% | NCI-H226 lung 88.2% | HOP-62 NSCLC 97.3% | NCI-H460 lung 107% | HOP-92 NSCLC 86.9% | NCI-H522 lung 102% | A549/ATCC NSCLC 117% | 786-0 renal 119% | COLO 205 colon 108% | DU-145 prostate 111% | MDA-MB-231 breast 96.3% | RXF 393 renal 99.9% | SF-268 CNS 93.7% | SF-295 CNS 83.8% | SF-539 CNS 109% | UACC-257 melanoma 115% | M14 melanoma 107%

COc1cc(C2CC(c3ccccc3)=NN2C(C)=O)cc(OC)c1OC (stereo not drawn)
active: NCI-H522 lung 7.46% | SF-295 CNS 7.61%
inactive: NCI-H23 lung 64.1% | NCI-H226 lung 82.1% | HOP-62 NSCLC 68.2% | NCI-H460 lung 15.5% | HOP-92 NSCLC 76.1% | A549/ATCC NSCLC 54.7% | 786-0 renal 62.2% | COLO 205 colon 35.3% | DU-145 prostate 49.3% | K-562 leukemia 36.9% | MDA-MB-231 breast 75.3% | RXF 393 renal 55% | SF-268 CNS 46.2% | SF-539 CNS 28.3% | UACC-257 melanoma 64% | M14 melanoma 29.7%

O=C1/C=C/[C@@H](O)[C@@H]2C[C@@H](O)C[C@H]2/C=C/CCC[C@H](CCc2ccc(NC(=S)Nc3ccc4c(c3)C(=O)OC43c4ccc(O)cc4Oc4cc(O)ccc43)cc2)O1
active: NCI-H23 lung 4.65% | HOP-92 NSCLC -4.85% | NCI-H522 lung -31% | MALME-3M melanoma -1.26% | MDA-MB-231 breast -88.7% | RXF 393 renal -30.2% | UACC-257 melanoma 0.525%
inactive: NCI-H226 lung 17.4% | HOP-62 NSCLC 25% | NCI-H460 lung 15.4% | A549/ATCC NSCLC 17.3% | DU-145 prostate 17.4% | K-562 leukemia 13.5% | SF-268 CNS 12.8% | SF-295 CNS 22.2% | SF-539 CNS 29.4% | M14 melanoma 10.9%

CC(=O)Nc1ccc(CC[C@H]2CCC/C=C/[C@@H]3C[C@H](O)C[C@H]3[C@H](O)/C=C/C(=O)O2)cc1
inactive: NCI-H226 lung 10.1% | HOP-62 NSCLC 15.7% | NCI-H460 lung 13.3% | A549/ATCC NSCLC 11.9% | DU-145 prostate 22.9% | K-562 leukemia 15.3% | SF-268 CNS 13.8% | SF-295 CNS 16.9% | SF-539 CNS 25.3%
active: NCI-H23 lung -19% | HOP-92 NSCLC -15% | NCI-H522 lung -39.3% | MALME-3M melanoma -7.38% | MDA-MB-231 breast -88.4% | RXF 393 renal -32.1% | UACC-257 melanoma -3.78% | M14 melanoma 9.87%

C[n+]1c2ccccc2nc2ccccc21
inactive: NCI-H226 lung 42.2% | NCI-H460 lung 17.3% | A549/ATCC NSCLC 24.1% | 786-0 renal 10.9% | K-562 leukemia 25.5% | RXF 393 renal 24.3% | SF-268 CNS 20.7% | SF-295 CNS 23.4% | SF-539 CNS 29.1%
active: NCI-H23 lung -9.78% | HOP-62 NSCLC -18.8% | HOP-92 NSCLC -10.7% | NCI-H522 lung -39.4% | COLO 205 colon -25.3% | DU-145 prostate -59.4% | MDA-MB-231 breast -2.35% | M14 melanoma -55.7%

Clc1ccc(Cc2ccncc2)cc1
inactive: NCI-H23 lung 105% | NCI-H226 lung 109% | HOP-62 NSCLC 107% | NCI-H460 lung 113% | HOP-92 NSCLC 85.6% | NCI-H522 lung 82% | A549/ATCC NSCLC 106% | 786-0 renal 97.3% | COLO 205 colon 109% | DU-145 prostate 114% | K-562 leukemia 111% | MDA-MB-231 breast 99.5% | RXF 393 renal 110% | SF-268 CNS 96.2% | SF-295 CNS 112% | UACC-257 melanoma 104% | M14 melanoma 109%

Cc1cc(Cl)ccc1Nc1nc(C(F)(F)F)ccc1C(=O)N/N=C/c1cccc(O)c1
inactive: NCI-H23 lung 43.8% | NCI-H226 lung 38.8% | HOP-62 NSCLC 44.2% | NCI-H460 lung 30.9% | HOP-92 NSCLC 48.1% | NCI-H522 lung 40.2% | COLO 205 colon 28.2% | K-562 leukemia 20.7% | MDA-MB-231 breast 39.7% | SF-268 CNS 39.3% | SF-539 CNS 23.5% | UACC-257 melanoma 44.1% | M14 melanoma 43.9%
active: 786-0 renal -30.6% | SF-295 CNS 6.71%

Cc1cc(=O)n2nnc3cc(Cl)c(Cl)cc3n12
inactive: NCI-H23 lung 95.6% | NCI-H226 lung 112% | HOP-62 NSCLC 111% | NCI-H460 lung 113% | HOP-92 NSCLC 101% | NCI-H522 lung 53.9% | A549/ATCC NSCLC 104% | 786-0 renal 108% | DU-145 prostate 105% | MDA-MB-231 breast 107% | RXF 393 renal 91.9% | SF-268 CNS 101% | SF-295 CNS 111% | SF-539 CNS 108% | UACC-257 melanoma 102% | M14 melanoma 96.9%
active: COLO 205 colon -63.7%
